Common to all, as to assay: DAPPL (digital affinity profiling via proximity ligation, sequencing); 10 mM Tris-HCl pH 7.5, 50 mM NaCl, 1 mM DTT, 4% glycerol, room temperature, 30 min; GST-TFs on glutathione beads, 16-mer random dsDNA library, 0.1% formaldehyde crosslink after washing; high values mean tight binding
Details in all cases: protein: recombinant; tags: N-terminal GST; dsDNA, one strand shown

Assay [1] addresses T1, SPIC (Homo sapiens, UniProt Q8N5J4 1-248).
T1 sequence: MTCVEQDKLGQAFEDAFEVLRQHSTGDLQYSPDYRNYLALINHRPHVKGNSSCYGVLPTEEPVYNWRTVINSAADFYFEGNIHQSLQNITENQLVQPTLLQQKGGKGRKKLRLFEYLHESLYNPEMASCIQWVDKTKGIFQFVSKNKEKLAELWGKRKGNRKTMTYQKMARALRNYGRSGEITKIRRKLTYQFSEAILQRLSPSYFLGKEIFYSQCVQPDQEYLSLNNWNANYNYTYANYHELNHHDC
The method in brief: (§1)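 Binding signal is given per hexamer as its read frequency for a factor divided by its frequency in the tag-only sample. GST-fused human transcription factors were expressed in yeast, captured on glutathione beads, barcoded with DNA and pooled with that sample, then incubated with 200 nmole of a 16-mer random double-stranded DNA library in Tris/NaCl/DTT/glycerol buffer for 30 min at room temperature. The pools were then washed, crosslinked, proximity-ligated, amplified by PCR and sequenced on an Illumina NextSeq500.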

The target in assay [2] is T2, ETV2 (Homo sapiens, UniProt O00321 1-342).
T2 sequence: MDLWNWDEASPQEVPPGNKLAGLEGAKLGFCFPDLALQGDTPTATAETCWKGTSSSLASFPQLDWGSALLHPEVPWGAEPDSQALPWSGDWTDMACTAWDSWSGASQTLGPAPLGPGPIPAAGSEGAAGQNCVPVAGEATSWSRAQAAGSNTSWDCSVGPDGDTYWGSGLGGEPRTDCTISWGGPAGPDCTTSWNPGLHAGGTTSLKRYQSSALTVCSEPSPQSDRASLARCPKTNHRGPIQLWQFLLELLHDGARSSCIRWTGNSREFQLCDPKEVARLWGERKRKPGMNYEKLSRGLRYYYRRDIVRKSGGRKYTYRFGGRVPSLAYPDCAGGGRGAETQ
The method in brief:
as §1

In assay [3] the target is T3, ERF (Homo sapiens, UniProt P50548 1-548).
T3 sequence: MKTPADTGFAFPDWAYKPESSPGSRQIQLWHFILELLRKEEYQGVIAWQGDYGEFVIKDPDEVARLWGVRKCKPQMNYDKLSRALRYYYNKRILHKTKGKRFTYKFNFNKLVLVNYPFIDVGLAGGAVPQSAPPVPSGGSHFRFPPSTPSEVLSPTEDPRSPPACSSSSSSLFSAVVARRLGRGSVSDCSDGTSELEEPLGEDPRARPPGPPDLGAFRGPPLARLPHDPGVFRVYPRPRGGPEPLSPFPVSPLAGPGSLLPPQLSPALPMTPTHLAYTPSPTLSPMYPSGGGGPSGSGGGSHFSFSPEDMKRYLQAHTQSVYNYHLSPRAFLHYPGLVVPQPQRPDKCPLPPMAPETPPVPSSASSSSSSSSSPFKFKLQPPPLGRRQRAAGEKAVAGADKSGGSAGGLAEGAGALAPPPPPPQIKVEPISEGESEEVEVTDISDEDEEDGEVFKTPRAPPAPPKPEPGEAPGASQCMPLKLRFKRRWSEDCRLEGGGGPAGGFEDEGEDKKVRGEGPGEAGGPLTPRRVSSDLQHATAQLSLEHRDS
The method in brief: as §1

Assay [4] has as its target ELF1 (Homo sapiens, UniProt P32519 1-619). Summed up: as §1
Assay [5] concerns the target SPI1 (Homo sapiens, UniProt P17947 1-270). Summed up:
as §1

The target of assay [6] is ETV1 (Homo sapiens, UniProt P50549 1-477). Summed up: as §1
Assay [7] deals with T4, ETV3L (Homo sapiens, UniProt Q6ZN32 1-361).
T4 sequence: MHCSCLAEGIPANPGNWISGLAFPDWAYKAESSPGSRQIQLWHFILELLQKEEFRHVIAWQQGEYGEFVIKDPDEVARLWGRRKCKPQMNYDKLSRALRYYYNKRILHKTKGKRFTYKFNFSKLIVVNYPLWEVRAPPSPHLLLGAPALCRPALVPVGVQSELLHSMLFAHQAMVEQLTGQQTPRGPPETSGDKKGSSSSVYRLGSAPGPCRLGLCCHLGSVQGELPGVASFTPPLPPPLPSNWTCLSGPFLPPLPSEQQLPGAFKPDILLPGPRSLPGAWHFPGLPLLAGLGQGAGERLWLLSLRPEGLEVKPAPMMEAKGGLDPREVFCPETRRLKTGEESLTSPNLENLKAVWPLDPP
Summed up: as §1

Assay [8] has as its target T5, SPDEF (Homo sapiens, UniProt O95238 1-335).
T5 sequence: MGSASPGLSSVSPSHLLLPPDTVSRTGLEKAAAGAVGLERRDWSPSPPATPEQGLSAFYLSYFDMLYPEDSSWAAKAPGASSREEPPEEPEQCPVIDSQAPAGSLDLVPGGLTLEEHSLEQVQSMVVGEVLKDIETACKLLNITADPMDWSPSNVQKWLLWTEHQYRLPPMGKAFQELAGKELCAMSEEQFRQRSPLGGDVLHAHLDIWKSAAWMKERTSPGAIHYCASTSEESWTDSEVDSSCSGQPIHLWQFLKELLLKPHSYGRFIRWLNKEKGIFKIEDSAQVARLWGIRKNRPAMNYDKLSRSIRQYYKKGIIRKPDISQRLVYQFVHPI
Summed up:
as §1

Assay [9] addresses ETV6 (Homo sapiens, UniProt P41212 1-452). The method in brief:
as §1

The target of assay [10] is T6, GABPA (Homo sapiens, UniProt Q06546 1-454).
T6 sequence: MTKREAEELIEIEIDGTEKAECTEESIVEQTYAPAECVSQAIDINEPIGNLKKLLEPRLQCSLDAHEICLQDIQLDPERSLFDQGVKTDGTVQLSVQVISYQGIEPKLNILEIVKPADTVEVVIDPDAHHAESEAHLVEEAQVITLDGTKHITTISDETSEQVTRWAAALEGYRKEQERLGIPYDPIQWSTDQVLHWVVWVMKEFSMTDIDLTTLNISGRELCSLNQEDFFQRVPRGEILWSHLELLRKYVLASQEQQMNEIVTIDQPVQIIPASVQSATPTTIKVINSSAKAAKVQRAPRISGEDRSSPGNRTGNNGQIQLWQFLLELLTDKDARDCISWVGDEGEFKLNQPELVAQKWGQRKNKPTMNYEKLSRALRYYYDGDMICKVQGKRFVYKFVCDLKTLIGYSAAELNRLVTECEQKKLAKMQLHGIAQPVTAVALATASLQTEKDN
The method in brief: as §1

Assay [11] has as its target T7, ERG (Homo sapiens, UniProt P11308 1-479).
T7 sequence: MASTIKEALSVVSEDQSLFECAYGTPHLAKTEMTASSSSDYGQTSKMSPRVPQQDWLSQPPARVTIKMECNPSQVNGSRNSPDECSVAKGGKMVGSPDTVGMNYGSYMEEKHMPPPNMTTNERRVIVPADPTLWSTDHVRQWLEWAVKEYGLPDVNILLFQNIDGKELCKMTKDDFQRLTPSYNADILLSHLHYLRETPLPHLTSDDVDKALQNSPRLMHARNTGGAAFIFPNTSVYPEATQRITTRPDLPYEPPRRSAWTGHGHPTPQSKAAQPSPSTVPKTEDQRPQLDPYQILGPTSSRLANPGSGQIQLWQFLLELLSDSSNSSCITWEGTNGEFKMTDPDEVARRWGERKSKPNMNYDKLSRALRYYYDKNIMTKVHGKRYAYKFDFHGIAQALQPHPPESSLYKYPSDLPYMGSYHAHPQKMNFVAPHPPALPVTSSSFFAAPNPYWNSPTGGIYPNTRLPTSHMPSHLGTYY
The method in brief: as §1

Assay [12] deals with T8, EHF (Homo sapiens, UniProt Q9NZC4 1-300).
T8 sequence: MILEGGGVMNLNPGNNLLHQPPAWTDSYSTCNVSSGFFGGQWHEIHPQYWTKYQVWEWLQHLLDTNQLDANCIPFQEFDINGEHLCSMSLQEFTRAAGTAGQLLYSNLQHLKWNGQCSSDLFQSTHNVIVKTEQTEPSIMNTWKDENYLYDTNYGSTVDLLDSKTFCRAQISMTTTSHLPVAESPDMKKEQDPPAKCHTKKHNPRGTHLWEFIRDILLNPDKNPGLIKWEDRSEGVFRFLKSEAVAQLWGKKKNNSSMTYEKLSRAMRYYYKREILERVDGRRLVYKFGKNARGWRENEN
The method in brief: as §1

The target of assay [13] is T9, ELK3 (Homo sapiens, UniProt P41970 1-407).
T9 sequence: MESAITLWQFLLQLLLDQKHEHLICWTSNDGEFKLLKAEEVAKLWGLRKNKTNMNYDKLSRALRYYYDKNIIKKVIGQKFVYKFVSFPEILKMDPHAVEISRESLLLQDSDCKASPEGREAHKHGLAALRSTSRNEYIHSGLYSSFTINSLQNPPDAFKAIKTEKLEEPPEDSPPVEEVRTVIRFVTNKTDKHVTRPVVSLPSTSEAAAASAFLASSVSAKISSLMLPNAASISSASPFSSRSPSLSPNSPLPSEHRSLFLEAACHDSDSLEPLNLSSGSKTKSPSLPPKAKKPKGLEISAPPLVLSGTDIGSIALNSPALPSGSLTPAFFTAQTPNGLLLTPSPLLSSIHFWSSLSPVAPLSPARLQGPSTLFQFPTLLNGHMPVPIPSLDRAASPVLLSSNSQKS
Summed up:
as §1

The target in assay [14] is T10, ELF3 (Homo sapiens, UniProt P78545 1-371).
T10 sequence: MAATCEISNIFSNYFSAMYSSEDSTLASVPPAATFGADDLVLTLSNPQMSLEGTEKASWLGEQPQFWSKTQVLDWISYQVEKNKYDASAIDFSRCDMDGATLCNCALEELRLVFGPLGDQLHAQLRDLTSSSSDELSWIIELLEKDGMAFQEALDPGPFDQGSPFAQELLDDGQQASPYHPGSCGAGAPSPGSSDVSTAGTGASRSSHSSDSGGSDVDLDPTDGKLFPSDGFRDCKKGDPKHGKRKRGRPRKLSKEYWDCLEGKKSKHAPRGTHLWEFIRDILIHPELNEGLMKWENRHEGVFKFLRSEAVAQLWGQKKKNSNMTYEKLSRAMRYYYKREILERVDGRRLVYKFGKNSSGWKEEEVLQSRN
The method in brief: as §1

ETV1, sequence (P50549 whole entry): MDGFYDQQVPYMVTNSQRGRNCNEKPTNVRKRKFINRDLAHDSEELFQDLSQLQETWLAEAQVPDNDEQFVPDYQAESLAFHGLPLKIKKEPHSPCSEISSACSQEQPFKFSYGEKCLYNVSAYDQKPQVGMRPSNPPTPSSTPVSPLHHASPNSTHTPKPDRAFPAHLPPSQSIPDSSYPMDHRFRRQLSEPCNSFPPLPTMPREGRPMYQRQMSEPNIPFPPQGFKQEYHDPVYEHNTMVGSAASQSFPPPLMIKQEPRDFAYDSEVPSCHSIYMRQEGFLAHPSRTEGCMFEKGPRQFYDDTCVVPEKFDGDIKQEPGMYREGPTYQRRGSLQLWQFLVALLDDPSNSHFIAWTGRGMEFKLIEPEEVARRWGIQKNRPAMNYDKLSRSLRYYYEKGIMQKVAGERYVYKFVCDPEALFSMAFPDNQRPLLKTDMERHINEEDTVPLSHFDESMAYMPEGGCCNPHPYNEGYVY
ELF1, sequence (P32519 whole entry): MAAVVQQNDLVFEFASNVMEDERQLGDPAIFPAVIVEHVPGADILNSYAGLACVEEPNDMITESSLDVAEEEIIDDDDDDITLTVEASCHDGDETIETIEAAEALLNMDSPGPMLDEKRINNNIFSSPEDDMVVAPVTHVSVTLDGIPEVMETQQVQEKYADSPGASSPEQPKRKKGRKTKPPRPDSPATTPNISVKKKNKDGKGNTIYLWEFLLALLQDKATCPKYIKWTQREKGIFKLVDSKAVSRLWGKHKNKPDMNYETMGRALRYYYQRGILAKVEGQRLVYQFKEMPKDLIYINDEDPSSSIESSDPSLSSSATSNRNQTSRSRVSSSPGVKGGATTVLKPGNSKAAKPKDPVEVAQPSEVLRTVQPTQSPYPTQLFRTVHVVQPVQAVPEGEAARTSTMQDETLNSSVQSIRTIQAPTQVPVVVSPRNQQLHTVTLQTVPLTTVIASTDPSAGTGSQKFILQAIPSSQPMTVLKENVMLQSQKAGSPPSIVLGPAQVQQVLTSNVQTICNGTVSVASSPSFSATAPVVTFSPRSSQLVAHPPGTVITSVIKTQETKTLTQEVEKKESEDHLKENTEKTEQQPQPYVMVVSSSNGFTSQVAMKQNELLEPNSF
ETV6, sequence (P41212 whole entry): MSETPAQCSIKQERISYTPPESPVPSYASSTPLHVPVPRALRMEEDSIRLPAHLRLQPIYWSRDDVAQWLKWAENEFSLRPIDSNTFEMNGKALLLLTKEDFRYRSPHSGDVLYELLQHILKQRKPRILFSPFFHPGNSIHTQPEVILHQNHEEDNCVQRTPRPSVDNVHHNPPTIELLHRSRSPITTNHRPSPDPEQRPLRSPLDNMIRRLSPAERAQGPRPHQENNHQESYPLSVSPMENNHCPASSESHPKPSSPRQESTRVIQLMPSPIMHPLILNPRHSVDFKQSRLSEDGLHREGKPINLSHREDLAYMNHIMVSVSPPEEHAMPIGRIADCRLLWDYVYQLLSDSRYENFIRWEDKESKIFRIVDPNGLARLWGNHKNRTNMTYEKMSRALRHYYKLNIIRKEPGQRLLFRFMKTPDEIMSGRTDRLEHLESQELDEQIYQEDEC

As to GTTCGT, the binding signal is 1.12 fold enrichment (6-mer frequency, TF over GST control) in assay [1]; 1.05 fold enrichment (6-mer frequency, TF over GST control) in assay [2]; 1.12 fold enrichment (6-mer frequency, TF over GST control) in [3].
For CACGGC, the binding signal in assay [4] was 1.04 fold enrichment (6-mer frequency, TF over GST control); in assay [5], 1.01 fold enrichment (6-mer frequency, TF over GST control); in assay [1], 1.03 fold enrichment (6-mer frequency, TF over GST control); in assay [6], 1 fold enrichment (6-mer frequency, TF over GST control); in assay [7], 1.07 fold enrichment (6-mer frequency, TF over GST control); in assay [8], 1.03 fold enrichment (6-mer frequency, TF over GST control). Further, the binding signal in assay [9] was 1.05 fold enrichment (6-mer frequency, TF over GST control).
Regarding ACGAGC, the binding signal was 1.01 fold enrichment (6-mer frequency, TF over GST control) in assay [10]; 1.01 fold enrichment (6-mer frequency, TF over GST control) in assay [11]; 1.02 fold enrichment (6-mer frequency, TF over GST control) in [12]; 1.03 fold enrichment (6-mer frequency, TF over GST control) in assay [13]; 1.06 fold enrichment (6-mer frequency, TF over GST control) in assay [1]; 1.04 fold enrichment (6-mer frequency, TF over GST control) in assay [2]. Further, in assay [14], the binding signal is 1.01 fold enrichment (6-mer frequency, TF over GST control).
